For some assays here: Potency and affinity values are given separately.
Legend:
Set-up in all cases: scale not given: direction of the effect not stated beside the values
[1] = target: Protein translocase subunit SecA (Escherichia coli (strain K12)) (UniProt P10408); assay: Assay to Identify E. coli SecA ATPase Inhibitors; format: functional; conditions: 30 µM
[2] = target: T1, Ubiquitin-activating enzyme e1, putative (Leishmania donovani (strain BPK282A1)) (UniProt E9BSI1); assay: Leishmania donovani Ubiquitin Activating Enzyme (LdE1); format: functional; conditions: 30 µM
T1 sequence (whole entry): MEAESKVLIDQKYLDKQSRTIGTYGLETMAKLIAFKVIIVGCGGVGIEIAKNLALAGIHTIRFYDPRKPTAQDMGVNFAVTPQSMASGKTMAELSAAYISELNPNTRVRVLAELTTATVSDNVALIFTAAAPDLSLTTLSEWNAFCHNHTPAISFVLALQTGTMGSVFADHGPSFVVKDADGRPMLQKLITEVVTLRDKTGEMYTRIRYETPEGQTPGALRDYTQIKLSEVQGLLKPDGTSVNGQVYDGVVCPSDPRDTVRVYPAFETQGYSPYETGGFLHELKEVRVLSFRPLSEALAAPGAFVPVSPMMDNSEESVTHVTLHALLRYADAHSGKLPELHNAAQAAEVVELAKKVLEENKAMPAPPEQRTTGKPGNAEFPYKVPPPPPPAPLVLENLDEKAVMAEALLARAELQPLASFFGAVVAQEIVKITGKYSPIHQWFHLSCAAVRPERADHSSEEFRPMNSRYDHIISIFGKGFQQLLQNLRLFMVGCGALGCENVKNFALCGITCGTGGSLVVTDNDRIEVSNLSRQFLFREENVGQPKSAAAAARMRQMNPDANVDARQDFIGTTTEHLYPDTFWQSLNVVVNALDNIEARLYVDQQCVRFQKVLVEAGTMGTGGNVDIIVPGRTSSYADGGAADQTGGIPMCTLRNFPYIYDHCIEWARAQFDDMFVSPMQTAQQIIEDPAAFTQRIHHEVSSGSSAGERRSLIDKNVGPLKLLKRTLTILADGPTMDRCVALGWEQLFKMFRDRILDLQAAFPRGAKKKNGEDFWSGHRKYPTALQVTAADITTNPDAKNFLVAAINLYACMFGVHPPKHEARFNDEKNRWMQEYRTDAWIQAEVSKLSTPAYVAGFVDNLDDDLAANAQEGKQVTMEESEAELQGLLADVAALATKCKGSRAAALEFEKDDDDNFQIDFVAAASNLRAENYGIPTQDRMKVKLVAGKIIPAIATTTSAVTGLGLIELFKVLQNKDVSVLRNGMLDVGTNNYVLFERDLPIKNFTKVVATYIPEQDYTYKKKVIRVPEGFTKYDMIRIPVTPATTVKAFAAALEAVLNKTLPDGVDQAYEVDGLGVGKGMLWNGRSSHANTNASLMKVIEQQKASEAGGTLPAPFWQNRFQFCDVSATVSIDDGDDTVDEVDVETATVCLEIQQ

[3] = target: AMP-activated protein kinase, AMPK (Homo sapiens) (UniProt P54646+O43741+P54619+Q9UGJ0+Q9Y478+Q13131+Q9UGI9); assay: AMP-dependent Kinase enzyme assay. An in vitro enzyme assay that detects ADP turnover that is directly proportional to AMPK activity. This uses naive AMPK that is activated during the assay with MK-8722; format: functional; conditions: 30 µM
[4] = target: Sialic acid-binding Ig-like lectin 9 (Homo sapiens) (UniProt Q9Y336); assay: Hs-Siglec9 ALPHAscreen SOP 20170721; conditions: 10 µM
Trypanosoma cruzi = assay: Trypanosoma cruzi phosphomannomutase and mannose-1-phosphate guanylyltransferase assay; format: functional; conditions: 10 µM
[5] = target: T2, Arginase-2, mitochondrial (Homo sapiens) (UniProt P78540); assay: in vitro enzyme assay to detect the production of urea directly proportional to the activity of Arginase II; format: functional; conditions: 33.3 µM; further: in the data most compounds retested in dose-response had high values
T2 sequence (whole entry): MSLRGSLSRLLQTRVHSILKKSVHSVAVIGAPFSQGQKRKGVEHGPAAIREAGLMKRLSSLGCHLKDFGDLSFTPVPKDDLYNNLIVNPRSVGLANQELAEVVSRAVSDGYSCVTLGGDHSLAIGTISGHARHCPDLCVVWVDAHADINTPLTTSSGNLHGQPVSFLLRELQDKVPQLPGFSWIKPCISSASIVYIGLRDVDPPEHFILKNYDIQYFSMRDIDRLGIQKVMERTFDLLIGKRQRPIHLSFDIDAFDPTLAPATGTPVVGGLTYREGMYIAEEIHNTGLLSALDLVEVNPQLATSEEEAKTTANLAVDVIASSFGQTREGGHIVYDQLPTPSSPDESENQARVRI

[6] = target: T3, Proteasome subunit beta (Trypanosoma cruzi) (UniProt O96673); assay: Trypanosoma cruzi proteasome chymotrypsin-like activity (TcProtChymo) assay.; further: in the data most compounds retested in dose-response had high values; format: functional; conditions: 9.37 µM
T3 sequence (whole entry): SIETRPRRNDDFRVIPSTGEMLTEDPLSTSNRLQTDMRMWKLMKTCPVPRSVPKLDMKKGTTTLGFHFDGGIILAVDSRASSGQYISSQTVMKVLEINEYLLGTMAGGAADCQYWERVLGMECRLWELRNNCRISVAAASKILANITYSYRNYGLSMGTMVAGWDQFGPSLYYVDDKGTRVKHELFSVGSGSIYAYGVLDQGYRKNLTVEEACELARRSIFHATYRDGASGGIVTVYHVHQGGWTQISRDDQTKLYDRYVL

Homo sapiens = organism: Homo sapiens; assay: To identify inhibition of the IFN signalling (Jak-Stat) pathway via expression of an eGFP reporter gene under the control of an IFN-stimulated response element (ISRE) containing MxA promoter.; format: functional; conditions: 30 µM
[7] = target: T4, Tyrosyl-tRNA synthetase, putative (Trypanosoma cruzi (strain CL Brener)) (UniProt Q4DSP6); assay: Trypanosoma cruzi tyrosyl tRNA synthetase (TcYRS) _High Tyrosine SOP; format: functional; conditions: 30 µM; further: in the data most compounds retested in dose-response had high values
T4 sequence (whole entry): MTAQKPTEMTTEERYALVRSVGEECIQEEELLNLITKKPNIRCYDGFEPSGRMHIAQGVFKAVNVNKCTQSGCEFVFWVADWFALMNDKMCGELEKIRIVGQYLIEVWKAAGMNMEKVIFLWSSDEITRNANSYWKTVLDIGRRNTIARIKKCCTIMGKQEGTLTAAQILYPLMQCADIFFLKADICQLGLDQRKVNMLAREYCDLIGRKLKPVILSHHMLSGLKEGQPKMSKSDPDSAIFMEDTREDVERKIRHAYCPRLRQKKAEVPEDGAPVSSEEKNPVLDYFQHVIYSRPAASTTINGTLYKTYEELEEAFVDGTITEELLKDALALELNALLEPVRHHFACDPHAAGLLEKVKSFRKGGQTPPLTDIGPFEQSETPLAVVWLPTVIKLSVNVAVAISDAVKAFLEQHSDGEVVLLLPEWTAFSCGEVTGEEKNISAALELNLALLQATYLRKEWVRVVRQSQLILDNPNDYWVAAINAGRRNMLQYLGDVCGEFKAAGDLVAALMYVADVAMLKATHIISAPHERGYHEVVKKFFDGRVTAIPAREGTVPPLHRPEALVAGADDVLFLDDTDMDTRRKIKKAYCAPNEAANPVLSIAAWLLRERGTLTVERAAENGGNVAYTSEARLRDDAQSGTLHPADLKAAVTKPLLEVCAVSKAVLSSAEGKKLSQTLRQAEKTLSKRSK

[8] = target: T4, Tyrosyl-tRNA synthetase, putative (Trypanosoma cruzi (strain CL Brener)); assay: Trypanosoma cruzi tyrosyl tRNA synthetase (TcYRS) SOP; format: functional; conditions: 30 µM
[9] = target: Chromo domain-containing protein 1 (Saccharomyces cerevisiae (strain ATCC 204508 / S288c) (Baker's yeast)) (UniProt P32657); assay: ScCHD-1 Enzyme Inhibition Assay; format: functional; conditions: 30 µM; further: in the data most compounds retested in dose-response had high values
Sequence of Chromo domain-containing protein 1 (Saccharomyces cerevisiae (strain ATCC 204508 / S288c) (Baker's yeast)) (P32657 whole entry, the tested form may be a part): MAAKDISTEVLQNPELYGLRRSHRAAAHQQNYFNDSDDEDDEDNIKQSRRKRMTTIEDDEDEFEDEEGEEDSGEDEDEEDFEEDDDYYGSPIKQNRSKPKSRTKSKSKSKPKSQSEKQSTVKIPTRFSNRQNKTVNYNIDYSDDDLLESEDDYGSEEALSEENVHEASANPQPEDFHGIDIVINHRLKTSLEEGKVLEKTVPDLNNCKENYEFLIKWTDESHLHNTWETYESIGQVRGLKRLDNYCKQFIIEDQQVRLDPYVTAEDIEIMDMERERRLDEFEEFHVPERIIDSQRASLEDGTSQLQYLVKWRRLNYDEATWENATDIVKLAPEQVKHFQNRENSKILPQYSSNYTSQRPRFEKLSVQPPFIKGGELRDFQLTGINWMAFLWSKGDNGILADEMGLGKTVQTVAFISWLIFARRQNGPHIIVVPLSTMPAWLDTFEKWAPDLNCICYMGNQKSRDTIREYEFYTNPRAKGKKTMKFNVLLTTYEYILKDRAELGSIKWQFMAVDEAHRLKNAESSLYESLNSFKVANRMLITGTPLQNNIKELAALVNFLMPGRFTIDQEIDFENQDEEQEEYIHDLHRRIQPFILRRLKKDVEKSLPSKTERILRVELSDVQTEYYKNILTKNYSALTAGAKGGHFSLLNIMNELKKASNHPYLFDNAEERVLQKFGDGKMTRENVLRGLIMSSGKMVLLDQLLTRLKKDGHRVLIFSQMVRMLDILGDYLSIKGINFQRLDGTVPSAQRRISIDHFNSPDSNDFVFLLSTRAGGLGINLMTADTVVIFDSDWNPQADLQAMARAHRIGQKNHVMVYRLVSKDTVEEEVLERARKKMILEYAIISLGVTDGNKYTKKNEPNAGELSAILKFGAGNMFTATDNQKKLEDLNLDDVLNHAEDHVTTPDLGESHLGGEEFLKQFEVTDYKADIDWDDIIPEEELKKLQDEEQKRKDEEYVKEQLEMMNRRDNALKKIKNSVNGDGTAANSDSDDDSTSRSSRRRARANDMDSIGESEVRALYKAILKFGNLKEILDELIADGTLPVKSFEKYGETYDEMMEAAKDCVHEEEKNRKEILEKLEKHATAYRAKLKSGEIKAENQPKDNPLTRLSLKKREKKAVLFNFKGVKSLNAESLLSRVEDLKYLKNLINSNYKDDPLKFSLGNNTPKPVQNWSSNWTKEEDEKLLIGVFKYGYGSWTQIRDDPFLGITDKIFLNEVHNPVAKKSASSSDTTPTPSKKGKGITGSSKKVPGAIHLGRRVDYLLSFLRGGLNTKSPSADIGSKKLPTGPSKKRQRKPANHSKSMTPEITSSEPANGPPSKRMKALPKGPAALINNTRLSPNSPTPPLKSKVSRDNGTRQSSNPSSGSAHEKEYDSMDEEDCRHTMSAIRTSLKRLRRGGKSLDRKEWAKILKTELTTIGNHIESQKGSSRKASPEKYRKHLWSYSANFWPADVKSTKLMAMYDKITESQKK

Sequence of Protein translocase subunit SecA (Escherichia coli (strain K12)) (P10408 whole entry): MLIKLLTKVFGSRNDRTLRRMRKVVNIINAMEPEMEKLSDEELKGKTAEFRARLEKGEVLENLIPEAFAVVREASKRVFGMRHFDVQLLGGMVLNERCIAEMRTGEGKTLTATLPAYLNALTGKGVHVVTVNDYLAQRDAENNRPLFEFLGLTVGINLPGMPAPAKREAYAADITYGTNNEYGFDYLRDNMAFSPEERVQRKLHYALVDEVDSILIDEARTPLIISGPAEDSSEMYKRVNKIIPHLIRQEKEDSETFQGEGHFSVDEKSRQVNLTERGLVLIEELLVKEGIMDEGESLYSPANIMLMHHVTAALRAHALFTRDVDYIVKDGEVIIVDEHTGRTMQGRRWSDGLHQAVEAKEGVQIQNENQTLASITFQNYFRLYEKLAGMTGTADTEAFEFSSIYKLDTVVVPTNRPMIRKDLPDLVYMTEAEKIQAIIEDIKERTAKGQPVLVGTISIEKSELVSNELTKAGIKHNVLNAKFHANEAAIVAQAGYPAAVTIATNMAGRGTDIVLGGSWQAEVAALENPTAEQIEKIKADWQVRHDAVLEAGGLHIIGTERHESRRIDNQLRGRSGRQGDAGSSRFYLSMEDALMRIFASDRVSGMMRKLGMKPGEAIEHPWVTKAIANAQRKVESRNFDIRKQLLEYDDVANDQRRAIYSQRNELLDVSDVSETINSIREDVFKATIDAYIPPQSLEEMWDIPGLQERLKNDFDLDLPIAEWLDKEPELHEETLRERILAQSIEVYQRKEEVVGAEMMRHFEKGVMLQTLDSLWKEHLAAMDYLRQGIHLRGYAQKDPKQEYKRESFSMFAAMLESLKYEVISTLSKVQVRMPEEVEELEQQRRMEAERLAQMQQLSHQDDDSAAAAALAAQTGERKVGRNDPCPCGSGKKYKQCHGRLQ
Sequence of Sialic acid-binding Ig-like lectin 9 (Homo sapiens) (Q9Y336 whole entry): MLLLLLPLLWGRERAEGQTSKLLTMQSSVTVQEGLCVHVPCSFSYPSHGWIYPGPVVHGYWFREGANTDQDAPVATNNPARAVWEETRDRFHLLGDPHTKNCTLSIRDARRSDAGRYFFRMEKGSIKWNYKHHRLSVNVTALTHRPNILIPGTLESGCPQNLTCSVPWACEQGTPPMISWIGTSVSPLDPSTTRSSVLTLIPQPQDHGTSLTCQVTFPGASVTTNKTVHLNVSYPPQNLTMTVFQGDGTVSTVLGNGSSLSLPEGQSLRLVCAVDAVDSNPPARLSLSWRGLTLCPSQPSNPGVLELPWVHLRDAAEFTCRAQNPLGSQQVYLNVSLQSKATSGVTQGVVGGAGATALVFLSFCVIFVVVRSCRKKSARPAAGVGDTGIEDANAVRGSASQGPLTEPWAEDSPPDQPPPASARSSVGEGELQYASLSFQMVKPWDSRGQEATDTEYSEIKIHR

Row | SMILES | Percent Effect [1] | Percent Effect [2] | Percent Effect [3] | Percent Effect [4] | Percent Effect (Trypanosoma cruzi) | Percent Effect [5] | Percent Effect [6] | Percent Effect (Homo sapiens) | Percent Effect [7] | Percent Effect [8] | Percent Effect [9]
1 | CC(C)C1CN(C(=O)c2ccc(N3CCCC3)nc2)CCS1 (configuration not stated) | -4.92% | 2.6% | 0.107% | 2.6% | -0.492% | 0% | -1.17% | -12.6% | 4.3% | 6.17% | -1.7%
2 | Cc1cccc(OCCC(=O)NCC(C)(C)C(N)=O)c1 | -3.42% | 10.5% | 1.54% | 16.5% | 1.13% | 2.68% | 8.19% | -23.5% | 4.41% | -41.5% | -10.8%
3 | O=C(COCC1CC1)N1CCCC(n2cncn2)C1 (configuration not stated) | 1.39% | 10.8% | -12% | -7.81% | -3.3% | -2.81% | 13% | 12.5% | 1.48% | 16.1% | -2.64%
4 | O=C1CC(c2cccnc2)C2(CCN(S(=O)(=O)C3CC3)CC2)N1 (configuration not stated) | -5.32% | 8.11% | 1.06% | -2.02% | 3.42% | -4.78% | 15.3% | -9.26% | 4.32% | 12.8% | 2.44%
5 | CN1CCC(c2nnc(CN3CCC(O)CC3)n2C)CC1 | -3.38% | 8.22% | 6.23% | -1.15% | -1.76% | 1.82% | 8.87% | 1% | 4.3% | 15% | -4.74%
6 | COCCN1CC[C@H](O)[C@@H]1Cc1ccccc1 | -2.09% | 12% | -0.98% | 0.93% | 0.786% | 6.87% | 20% | 22.1% | 5.29% | 7.69% | -4.88%
7 | Cc1cc(C)c(CNC(=O)N(C)Cc2sccc2C)c(=O)[nH]1 | -4.14% | 18.4% | -5.42% | -3.09% | -3.46% | -2.88% | 2.62% | 9.33% | 4.43% | 11.1% | -4.59%
8 | Cc1cnn(C2CN(CC(=O)Nc3cccnc3)C2)c1 | -4.23% | 7.89% | -7.32% | -2.24% | -8.68% | 2.52% | -0.254% | -0.514% | -4.43% | 3.7% | 3.7%
9 | CN1CCCC1CNC(=O)CCCOc1ccc(F)cc1 (configuration not stated) | -1.24% | 0% | 7.48% | 11.7% | 4.7% | -3.83% | 0.835% | -4.13% | 4.41% | 7.32% | -3.92%
10 | Cc1occc1C(=O)N1CCOCC2(CCN(Cc3nccs3)C2)C1 (configuration not stated) | -0.601% | 2.6% | 0.286% | 7.22% | -0.688% | 5.52% | 9.82% | -13.2% | -3.23% | -6.17% | 2.92%
11 | COCC1CN(Cc2cc(C)on2)Cc2cn(C)nc21 (configuration not stated) | -1.68% | 8% | 1.48% | 12.2% | -0.965% | -24.2% | 9.06% | -11% | 6.25% | 10% | -4.54%
12 | c1cc(CN2CCN(Cc3cscn3)CC2)cs1 | -1.31% | 10.4% | 3.68% | -2.63% | -2.25% | 4% | 2.67% | 29.1% | 2.86% | 2.35% | -6.18%
13 | O=C(c1cc[nH]n1)N1CCCC1C1CCN(Cc2ccccc2)CC1 (configuration not stated) | -0.52% | -7.89% | 10.9% | 1.13% | -7.11% | 1.18% | 16.6% | -0.106% | 4.25% | 7.79% | -1.17%
14 | CC(C)c1ncncc1C(=O)N1CCCN(Cc2cccs2)CC1 | -1.81% | 16.2% | -2.92% | -2.71% | 8.08% | -6.47% | 6.46% | 5.27% | 6.93% | 18.3% | -5.18%
15 | Cn1cnc2c(N3CCCC3)nc(C3CCNCC3)cc21 | -0.224% | 13.3% | -2.65% | 0.534% | 0.965% | -48.6% | 9.23% | 1.97% | 3.12% | 20% | -8.26%
16 | Cc1nnc(CN2CCC(N(C)Cc3nnc(C4CC4)n3C)C2)o1 (configuration not stated) | -3.08% | 16.2% | -9.74% | -7.84% | -6.32% | -1.2% | 5.04% | 20.7% | 4.43% | 11.1% | -4.72%
17 | O=C(c1cccc2cccnc12)N1CCCN(c2cccnn2)CC1 | -6.9% | 10.4% | -4.23% | 1.47% | 6.37% | 1.9% | 10.8% | 0.652% | 2.86% | 11.8% | -27.3%
18 | Cc1ccccc1CN1CCC2(COCc3cnc(N(C)C)nc32)C1 (configuration not stated) | -1.75% | 2.74% | -2.35% | 15.2% | 8.73% | -2% | 8.65% | 19.6% | 9.38% | 13.6% | -2.3%
19 | Cc1nc(C)n(CC2CN(c3ncccn3)Cc3nccn3C2)n1 (configuration not stated) | -6.81% | 8.11% | -2.43% | 1.67% | -3.42% | -2.73% | 6.44% | 2.81% | 2.15% | 11.1% | -2.96%
20 | Cc1nc(C)n(CC2CN(c3ncnc4[nH]ccc34)CCO2)n1 (configuration not stated) | -2.48% | 11.4% | 24% | -0.101% | -3.38% | -2.37% | 6% | 28.6% | 2.08% | 12.7% | -20.9%
21 | CCNC(=O)NC(=O)CSC(C)c1c(F)cccc1F (configuration not stated) | -5.95% | 2.67% | 1.21% | -3.31% | -5.55% | -4.17% | 22.3% | 10.5% | 0.546% | -1.24% | -6.68%
22 | O=C(NCC1CCOCC1)[C@H]1C[C@@H]2CCN(Cc3ccncc3)C[C@@H]2O1 | -1.48% | -2.67% | -3.45% | 1.78% | 3.28% | -1.25% | 14% | -16.5% | 1.04% | 7.5% | -5.98%

— ChEMBL document CHEMBL3988442, “University of Dundee, Small-Polar-MMV Screening Library” (2021)
